The record followed here is paper PMC7862700, “An all-to-all approach to the identification of sequence-specific readers for epigenetic DNA modifications on cytosine”.

Holding throughout (assay): DAPPL (digital affinity profiling via proximity ligation, sequencing); 10 mM Tris-HCl pH 7.5, 50 mM NaCl, 1 mM DTT, 4% glycerol, room temperature, 30 min; GST-TFs on glutathione beads, 16-mer random dsDNA library, 0.1% formaldehyde crosslink after washing; high values mean tight binding
Holding throughout (settings): protein: recombinant; tags: N-terminal GST; dsDNA, one strand shown

The target of experiment [1] is T1, FLI1 (Homo sapiens, UniProt Q01543 1-452).
T1 sequence: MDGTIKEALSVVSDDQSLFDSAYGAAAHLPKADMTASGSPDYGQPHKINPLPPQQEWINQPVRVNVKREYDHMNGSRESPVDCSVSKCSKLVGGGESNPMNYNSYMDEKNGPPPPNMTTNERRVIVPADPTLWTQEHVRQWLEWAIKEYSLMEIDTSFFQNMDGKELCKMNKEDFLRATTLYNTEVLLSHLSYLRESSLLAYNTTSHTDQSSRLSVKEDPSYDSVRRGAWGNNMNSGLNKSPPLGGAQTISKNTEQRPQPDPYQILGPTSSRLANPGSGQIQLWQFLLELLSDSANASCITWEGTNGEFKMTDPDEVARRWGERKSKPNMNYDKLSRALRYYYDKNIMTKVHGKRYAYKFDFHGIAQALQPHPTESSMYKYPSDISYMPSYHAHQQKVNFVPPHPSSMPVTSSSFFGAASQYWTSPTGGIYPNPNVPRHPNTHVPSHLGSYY
The method, boiled down:
(§1)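 Beads coated with glutathione captured GST-fused human transcription factors that had been expressed in yeast, and the factors were then given DNA barcodes and pooled with a tag-only sample. The pools were incubated with 200 nmole of a random double-stranded 16-mer DNA library in Tris/NaCl/DTT/glycerol buffer for 30 min at room temperature, washed, crosslinked with 0.1% formaldehyde and proximity-ligated with BsaI/T4 ligase at 37 °C for 1 h. PCR amplification and Illumina NextSeq500 sequencing came last. Binding signal is each hexamer's read frequency for a factor divided by its frequency for the tag-only sample.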

The target of experiment [2] is T2, ELK1 (Homo sapiens, UniProt P19419 1-428).
T2 sequence: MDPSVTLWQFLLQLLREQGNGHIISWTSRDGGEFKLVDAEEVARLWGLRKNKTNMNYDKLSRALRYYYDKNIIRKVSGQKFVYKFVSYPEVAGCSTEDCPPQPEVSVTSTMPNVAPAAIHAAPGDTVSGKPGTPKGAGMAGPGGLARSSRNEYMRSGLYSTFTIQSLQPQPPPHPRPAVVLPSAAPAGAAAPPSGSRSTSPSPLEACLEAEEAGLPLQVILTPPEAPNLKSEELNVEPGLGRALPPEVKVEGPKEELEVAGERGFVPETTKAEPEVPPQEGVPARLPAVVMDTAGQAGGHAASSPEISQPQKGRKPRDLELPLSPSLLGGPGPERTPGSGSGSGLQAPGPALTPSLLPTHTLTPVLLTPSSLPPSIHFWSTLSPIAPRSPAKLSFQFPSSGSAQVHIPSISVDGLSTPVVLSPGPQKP
The gist of the method: as §1

Experiment [3] concerns the target T3, GABPA (Homo sapiens, UniProt Q06546 1-454).
T3 sequence: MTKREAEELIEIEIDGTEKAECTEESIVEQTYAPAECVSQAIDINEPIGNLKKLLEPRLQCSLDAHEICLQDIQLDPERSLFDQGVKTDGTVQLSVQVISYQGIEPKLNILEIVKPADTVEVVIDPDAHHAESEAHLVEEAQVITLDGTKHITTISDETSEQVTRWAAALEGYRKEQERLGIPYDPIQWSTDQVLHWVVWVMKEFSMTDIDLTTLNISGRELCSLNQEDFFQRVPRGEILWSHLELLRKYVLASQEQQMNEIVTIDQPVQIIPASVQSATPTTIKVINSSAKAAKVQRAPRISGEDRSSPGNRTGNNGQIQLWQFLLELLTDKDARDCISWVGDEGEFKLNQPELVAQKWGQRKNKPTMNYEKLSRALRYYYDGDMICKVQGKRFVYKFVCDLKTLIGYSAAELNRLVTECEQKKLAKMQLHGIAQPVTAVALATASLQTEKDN
The method, boiled down:
as §1

Experiment [4] addresses T4, ERG (Homo sapiens, UniProt P11308 1-479).
T4 sequence: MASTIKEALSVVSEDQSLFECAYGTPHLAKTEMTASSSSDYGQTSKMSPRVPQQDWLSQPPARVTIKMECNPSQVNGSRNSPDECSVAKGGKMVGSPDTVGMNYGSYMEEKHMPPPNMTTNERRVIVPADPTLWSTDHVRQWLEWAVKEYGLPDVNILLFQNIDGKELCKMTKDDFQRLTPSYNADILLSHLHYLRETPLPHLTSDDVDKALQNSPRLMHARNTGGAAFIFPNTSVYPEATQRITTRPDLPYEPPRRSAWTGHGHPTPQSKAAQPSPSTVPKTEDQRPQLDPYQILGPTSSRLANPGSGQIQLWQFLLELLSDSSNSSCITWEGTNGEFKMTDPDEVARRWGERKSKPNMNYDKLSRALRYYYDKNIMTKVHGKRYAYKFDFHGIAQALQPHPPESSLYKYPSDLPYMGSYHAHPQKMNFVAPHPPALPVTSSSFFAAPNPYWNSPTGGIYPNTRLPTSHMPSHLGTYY
The gist of the method:
as §1

The target of experiment [5] is ELF1 (Homo sapiens, UniProt P32519 1-619). The method, boiled down:
as §1

Experiment [6] concerns the target T5, EHF (Homo sapiens, UniProt Q9NZC4 1-300).
T5 sequence: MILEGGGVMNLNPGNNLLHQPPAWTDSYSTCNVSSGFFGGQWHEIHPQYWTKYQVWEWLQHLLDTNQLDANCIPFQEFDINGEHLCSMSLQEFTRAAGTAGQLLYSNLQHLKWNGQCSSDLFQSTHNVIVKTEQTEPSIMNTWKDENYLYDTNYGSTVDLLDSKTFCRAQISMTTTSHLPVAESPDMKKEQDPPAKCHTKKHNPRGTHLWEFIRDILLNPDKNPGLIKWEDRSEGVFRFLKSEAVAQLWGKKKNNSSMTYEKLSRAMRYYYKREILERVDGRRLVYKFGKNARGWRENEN
The gist of the method: as §1

Experiment [7] has as its target SPIB (Homo sapiens, UniProt Q01892 1-262). The method, boiled down:
as §1

The target of experiment [8] is T6, ELK3 (Homo sapiens, UniProt P41970 1-407).
T6 sequence: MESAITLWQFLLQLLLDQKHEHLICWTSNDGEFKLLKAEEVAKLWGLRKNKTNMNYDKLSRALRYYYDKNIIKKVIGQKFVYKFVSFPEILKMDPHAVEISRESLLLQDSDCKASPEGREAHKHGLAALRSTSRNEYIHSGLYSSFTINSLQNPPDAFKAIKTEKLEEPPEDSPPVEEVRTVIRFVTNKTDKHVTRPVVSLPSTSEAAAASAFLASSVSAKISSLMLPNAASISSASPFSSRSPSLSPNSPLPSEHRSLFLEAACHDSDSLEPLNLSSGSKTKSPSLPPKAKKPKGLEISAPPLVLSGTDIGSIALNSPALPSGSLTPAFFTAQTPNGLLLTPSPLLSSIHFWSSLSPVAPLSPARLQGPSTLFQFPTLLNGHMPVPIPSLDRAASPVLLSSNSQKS
The gist of the method:
as §1

Experiment [9] has as its target T7, FEV (Homo sapiens, UniProt Q99581 1-238).
T7 sequence: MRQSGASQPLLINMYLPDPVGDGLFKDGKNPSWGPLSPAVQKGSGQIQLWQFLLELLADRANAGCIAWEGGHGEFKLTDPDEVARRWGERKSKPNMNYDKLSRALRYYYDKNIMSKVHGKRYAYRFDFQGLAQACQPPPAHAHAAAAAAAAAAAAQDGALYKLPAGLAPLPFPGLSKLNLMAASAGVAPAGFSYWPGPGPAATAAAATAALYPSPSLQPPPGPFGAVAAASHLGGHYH
The gist of the method:
as §1

The target of experiment [10] is ETV5 (Homo sapiens, UniProt P41161 1-510). The gist of the method:
as §1

In experiment [11] the target is T8, SPIC (Homo sapiens, UniProt Q8N5J4 1-248).
T8 sequence: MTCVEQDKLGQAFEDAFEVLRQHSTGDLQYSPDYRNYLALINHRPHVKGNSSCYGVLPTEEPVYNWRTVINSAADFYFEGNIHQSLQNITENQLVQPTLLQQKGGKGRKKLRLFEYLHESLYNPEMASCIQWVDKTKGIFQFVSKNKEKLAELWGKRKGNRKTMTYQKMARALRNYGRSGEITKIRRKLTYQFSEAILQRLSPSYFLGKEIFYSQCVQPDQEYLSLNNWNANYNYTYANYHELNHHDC
The method, boiled down: as §1

In experiment [12] the target is ETV1 (Homo sapiens, UniProt P50549 1-477). The gist of the method: as §1
In experiment [13] the target is T9, ERF (Homo sapiens, UniProt P50548 1-548).
T9 sequence: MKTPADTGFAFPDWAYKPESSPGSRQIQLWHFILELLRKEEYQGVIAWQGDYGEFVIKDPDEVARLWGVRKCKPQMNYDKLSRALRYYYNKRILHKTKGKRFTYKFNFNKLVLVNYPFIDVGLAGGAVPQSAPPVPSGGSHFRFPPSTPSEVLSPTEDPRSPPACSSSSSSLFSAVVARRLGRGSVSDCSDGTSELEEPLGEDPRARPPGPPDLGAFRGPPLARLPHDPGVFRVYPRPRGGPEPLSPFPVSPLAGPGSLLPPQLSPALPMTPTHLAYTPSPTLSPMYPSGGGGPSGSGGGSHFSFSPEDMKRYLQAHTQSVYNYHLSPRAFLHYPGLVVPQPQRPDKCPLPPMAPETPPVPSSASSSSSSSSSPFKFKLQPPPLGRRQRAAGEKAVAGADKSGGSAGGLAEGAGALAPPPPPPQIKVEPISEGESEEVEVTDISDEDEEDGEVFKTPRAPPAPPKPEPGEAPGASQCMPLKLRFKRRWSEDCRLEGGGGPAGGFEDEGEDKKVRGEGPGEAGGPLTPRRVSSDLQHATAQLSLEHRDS
The method, boiled down: as §1

The target in experiment [14] is T10, ETV3L (Homo sapiens, UniProt Q6ZN32 1-361).
T10 sequence: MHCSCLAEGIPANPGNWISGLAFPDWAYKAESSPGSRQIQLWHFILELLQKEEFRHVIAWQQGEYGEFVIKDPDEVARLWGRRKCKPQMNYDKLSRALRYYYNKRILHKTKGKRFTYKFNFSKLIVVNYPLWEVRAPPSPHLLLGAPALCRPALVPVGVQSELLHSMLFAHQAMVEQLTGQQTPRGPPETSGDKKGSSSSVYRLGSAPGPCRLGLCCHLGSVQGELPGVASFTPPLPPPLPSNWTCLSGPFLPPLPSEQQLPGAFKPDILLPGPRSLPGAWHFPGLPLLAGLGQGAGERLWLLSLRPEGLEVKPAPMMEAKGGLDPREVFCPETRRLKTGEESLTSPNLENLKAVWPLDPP
The gist of the method: as §1

Experiment [15] deals with T11, ETS2 (Homo sapiens, UniProt P15036 1-469).
T11 sequence: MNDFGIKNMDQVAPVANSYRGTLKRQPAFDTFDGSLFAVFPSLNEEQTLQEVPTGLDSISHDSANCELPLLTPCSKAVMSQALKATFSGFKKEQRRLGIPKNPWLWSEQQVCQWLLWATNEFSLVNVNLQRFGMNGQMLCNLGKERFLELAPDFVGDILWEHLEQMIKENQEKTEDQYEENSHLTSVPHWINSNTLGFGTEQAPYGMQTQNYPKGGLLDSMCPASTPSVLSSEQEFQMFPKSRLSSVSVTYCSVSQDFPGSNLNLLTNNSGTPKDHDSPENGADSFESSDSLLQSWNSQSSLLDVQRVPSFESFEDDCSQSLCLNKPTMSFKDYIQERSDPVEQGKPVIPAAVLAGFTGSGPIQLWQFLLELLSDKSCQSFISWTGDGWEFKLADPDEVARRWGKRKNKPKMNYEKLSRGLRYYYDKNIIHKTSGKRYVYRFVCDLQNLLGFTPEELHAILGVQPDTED
The gist of the method: as §1

Experiment [16] addresses T12, ETV3 (Homo sapiens, UniProt P41162-2 1-143).
T12 sequence: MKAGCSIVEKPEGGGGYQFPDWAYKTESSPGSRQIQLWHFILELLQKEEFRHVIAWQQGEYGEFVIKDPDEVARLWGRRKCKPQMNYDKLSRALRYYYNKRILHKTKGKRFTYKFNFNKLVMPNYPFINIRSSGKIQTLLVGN
The method, boiled down: as §1

Experiment [17] concerns the target ETV6 (Homo sapiens, UniProt P41212 1-452). The gist of the method: as §1

ETV1, sequence (P50549 whole entry): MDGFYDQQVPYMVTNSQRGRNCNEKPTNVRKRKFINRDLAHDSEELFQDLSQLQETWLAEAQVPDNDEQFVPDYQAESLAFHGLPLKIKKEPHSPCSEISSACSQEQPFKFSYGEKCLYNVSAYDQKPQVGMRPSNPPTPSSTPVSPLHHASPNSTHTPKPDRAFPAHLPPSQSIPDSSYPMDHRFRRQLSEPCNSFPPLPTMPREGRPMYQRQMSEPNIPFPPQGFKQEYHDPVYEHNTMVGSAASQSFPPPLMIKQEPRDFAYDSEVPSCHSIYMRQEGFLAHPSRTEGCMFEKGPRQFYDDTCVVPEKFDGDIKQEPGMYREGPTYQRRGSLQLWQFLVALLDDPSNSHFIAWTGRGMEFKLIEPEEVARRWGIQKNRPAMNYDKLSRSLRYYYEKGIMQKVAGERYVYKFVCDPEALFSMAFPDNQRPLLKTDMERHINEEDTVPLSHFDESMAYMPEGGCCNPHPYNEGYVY
ETV5, sequence (P41161 whole entry): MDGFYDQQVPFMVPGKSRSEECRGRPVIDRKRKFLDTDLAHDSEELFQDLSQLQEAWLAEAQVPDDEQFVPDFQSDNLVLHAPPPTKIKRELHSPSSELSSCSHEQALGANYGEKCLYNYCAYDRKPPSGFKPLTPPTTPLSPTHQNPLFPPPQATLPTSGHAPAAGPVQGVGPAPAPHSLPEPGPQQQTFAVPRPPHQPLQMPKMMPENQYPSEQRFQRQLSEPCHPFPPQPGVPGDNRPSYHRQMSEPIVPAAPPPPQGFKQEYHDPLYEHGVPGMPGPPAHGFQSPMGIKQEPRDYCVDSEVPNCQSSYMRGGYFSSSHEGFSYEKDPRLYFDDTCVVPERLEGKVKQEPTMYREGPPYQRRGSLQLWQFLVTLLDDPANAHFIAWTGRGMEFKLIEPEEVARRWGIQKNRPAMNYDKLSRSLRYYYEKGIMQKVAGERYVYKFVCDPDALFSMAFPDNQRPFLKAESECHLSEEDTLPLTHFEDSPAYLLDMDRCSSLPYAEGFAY
ELF1, sequence (P32519 whole entry): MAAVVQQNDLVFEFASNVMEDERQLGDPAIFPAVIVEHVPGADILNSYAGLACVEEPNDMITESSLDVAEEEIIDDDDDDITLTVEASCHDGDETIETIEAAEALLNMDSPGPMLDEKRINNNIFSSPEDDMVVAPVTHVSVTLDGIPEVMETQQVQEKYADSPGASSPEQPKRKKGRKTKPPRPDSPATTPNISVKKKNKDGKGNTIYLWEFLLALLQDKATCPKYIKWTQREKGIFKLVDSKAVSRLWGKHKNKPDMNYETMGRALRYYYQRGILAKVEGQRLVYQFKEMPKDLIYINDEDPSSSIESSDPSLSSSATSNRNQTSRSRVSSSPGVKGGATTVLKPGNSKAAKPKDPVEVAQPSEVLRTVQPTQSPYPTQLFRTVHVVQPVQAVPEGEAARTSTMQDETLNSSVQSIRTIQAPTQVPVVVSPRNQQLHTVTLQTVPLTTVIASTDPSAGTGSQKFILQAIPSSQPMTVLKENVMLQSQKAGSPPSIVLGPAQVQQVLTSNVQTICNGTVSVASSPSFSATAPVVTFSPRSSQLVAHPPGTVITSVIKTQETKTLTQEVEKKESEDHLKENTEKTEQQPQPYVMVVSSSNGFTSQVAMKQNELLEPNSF
SPIB, sequence (Q01892 whole entry): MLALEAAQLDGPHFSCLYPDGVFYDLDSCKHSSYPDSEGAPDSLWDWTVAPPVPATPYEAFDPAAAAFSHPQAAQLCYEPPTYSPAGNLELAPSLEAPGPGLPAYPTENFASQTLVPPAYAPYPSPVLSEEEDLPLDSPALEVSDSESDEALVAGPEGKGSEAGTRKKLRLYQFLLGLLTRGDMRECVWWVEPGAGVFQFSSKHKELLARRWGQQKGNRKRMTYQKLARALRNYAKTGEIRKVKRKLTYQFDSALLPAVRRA
ETV6, sequence (P41212 whole entry): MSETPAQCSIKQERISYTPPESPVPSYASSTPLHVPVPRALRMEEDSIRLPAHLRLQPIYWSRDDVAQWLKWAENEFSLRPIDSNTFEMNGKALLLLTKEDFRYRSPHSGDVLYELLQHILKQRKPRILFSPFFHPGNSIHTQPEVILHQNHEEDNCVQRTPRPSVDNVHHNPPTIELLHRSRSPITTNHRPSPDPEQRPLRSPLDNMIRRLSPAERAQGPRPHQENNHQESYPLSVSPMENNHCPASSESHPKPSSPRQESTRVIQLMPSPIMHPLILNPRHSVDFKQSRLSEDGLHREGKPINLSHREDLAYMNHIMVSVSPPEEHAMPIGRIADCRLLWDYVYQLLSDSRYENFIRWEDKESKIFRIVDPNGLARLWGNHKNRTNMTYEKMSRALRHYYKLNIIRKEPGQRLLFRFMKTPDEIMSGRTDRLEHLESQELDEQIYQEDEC

With CAACCG, the binding signal in [1] is 1.11 fold enrichment (6-mer frequency, TF over GST control); in [2], 1.13 fold enrichment (6-mer frequency, TF over GST control); in experiment [3], 1 fold enrichment (6-mer frequency, TF over GST control); in experiment [4], 1.11 fold enrichment (6-mer frequency, TF over GST control); in experiment [5] it was 1.03 fold enrichment (6-mer frequency, TF over GST control); in experiment [6] it was 1.06 fold enrichment (6-mer frequency, TF over GST control). Moreover, the binding signal in [7] is 1.15 fold enrichment (6-mer frequency, TF over GST control); in [8], 1.2 fold enrichment (6-mer frequency, TF over GST control); in [9] it was 1.28 fold enrichment (6-mer frequency, TF over GST control); in [10], 1.03 fold enrichment (6-mer frequency, TF over GST control); in experiment [11], 1.02 fold enrichment (6-mer frequency, TF over GST control); in experiment [12], 1.06 fold enrichment (6-mer frequency, TF over GST control). In addition, the binding signal in experiment [13] was 1.03 fold enrichment (6-mer frequency, TF over GST control); in experiment [14], 1.09 fold enrichment (6-mer frequency, TF over GST control); in experiment [15], 1.11 fold enrichment (6-mer frequency, TF over GST control); in experiment [16], 1.08 fold enrichment (6-mer frequency, TF over GST control); in experiment [17] it was 1.13 fold enrichment (6-mer frequency, TF over GST control).

In the case of TGGTGG, the binding signal in experiment [1] was 1.11 fold enrichment (6-mer frequency, TF over GST control); in experiment [2], 1.01 fold enrichment (6-mer frequency, TF over GST control); in experiment [3], 1.12 fold enrichment (6-mer frequency, TF over GST control); in experiment [4] it was 1.1 fold enrichment (6-mer frequency, TF over GST control); in experiment [5] it was 1.03 fold enrichment (6-mer frequency, TF over GST control); in experiment [7], 1.05 fold enrichment (6-mer frequency, TF over GST control). Moreover, the binding signal in [8] is 1.22 fold enrichment (6-mer frequency, TF over GST control); in [10], 1.03 fold enrichment (6-mer frequency, TF over GST control); in experiment [11], 1.03 fold enrichment (6-mer frequency, TF over GST control); in experiment [12], 1.04 fold enrichment (6-mer frequency, TF over GST control); in [13] it was 1.1 fold enrichment (6-mer frequency, TF over GST control); in [15], 1.08 fold enrichment (6-mer frequency, TF over GST control).
